Results: PubChem BioAssay AID1210 (NMMLSC, 2008)
Activity calls are given as the source filed them.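 How the source made its calls: active means blocks over 70% of labeled estradiol binding at 10 µM, or over a set limit at 100 nM; inactive means the rest.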

Molecular target: Estrogen receptor beta (Homo sapiens) (UniProt Q92731)
Experiment: displacement of fluorescent estrogen from ERbeta – cell-based, Cos7 ERbeta-GFP, flow cytometry, primary screen (AID 1210);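 further: 0% = DMSO vehicle wells and 100% = complete loss of labeled estradiol signal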
Conditions: fluorescent estrogen binding, stronger effect = higher value
[1] = ligand binding inhibition, at 0.1 µM

Sequence of Estrogen receptor beta (Homo sapiens) (Q92731 whole entry, looked up): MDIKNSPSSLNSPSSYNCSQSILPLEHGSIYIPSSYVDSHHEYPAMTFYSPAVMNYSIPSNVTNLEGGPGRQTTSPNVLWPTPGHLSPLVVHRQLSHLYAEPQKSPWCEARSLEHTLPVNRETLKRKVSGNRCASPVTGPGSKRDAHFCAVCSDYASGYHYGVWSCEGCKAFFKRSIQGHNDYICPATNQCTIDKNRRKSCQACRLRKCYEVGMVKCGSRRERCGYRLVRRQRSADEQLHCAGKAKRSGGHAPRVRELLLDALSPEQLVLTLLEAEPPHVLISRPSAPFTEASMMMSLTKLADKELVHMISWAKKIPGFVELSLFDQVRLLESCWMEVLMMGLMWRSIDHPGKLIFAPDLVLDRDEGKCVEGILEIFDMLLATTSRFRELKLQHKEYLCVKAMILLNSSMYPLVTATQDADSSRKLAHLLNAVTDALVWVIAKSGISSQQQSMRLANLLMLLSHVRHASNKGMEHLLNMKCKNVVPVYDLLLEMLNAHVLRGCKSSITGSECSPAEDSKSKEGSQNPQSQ

Row | SMILES | inhibition (at 10 µM) | inhibition [1] [%]
1 | O=C(NCCN1CCOCC1)c1cnn2c(-c3ccccc3)cc(-c3ccccc3)nc12 | 47% (inactive) | 21
2 | CN(CC(=O)NC(=O)NCc1ccco1)Cc1nc2ccccc2c(=O)[nH]1 | 14% (inactive) | 53
3 | Nc1ccc2oc(-c3ccccc3Cl)cc(=O)c2c1O | 25% (inactive) | 26
4 | N#CC(C(=O)Nc1ccc(Cl)cc1)=C1Nc2ccccc2N1 | 59% (inactive) | 21
5 | Oc1ccccc1N=Nc1nc(-c2ccccc2)c(-c2ccccc2)[nH]1 | 36% (inactive) | 36
6 | COc1ccc2[nH]c3c(c2c1)CCn1c-3nc2ccccc2c1=O | 16% (inactive) | 36
7 | Cc1csc2nc(CCNS(=O)(=O)c3ccc4c(c3)OCCO4)cn12 | 13% (active) | 87
8 | CCN(CC)c1ccc(-c2nn3c(-c4ccccc4OC)nnc3s2)cc1 | 32% (inactive) | 24
9 | Nc1ccc2oc(-c3ccc4nc[nH]c4c3)nc2c1 | 62% (inactive) | 2
10 | Nc1ccc2nc(-c3cccnc3)[nH]c2c1 | 50% (inactive) | 20
11 | COc1ccc(N=Cc2sc(O)c3ccccc23)cc1 | 47% (inactive) | 22
12 | O=C(c1cc2ncc(Br)cn2n1)N1CCOCC1 | 68% (inactive) | 41
13 | COc1cc2cc(C(c3nnnn3C3CCCC3)N3CCc4ccccc43)c(=O)[nH]c2cc1OC (stereo not given) | 37% (inactive) | 25
14 | COc1ccc(C2Nc3ccccc3C(=O)N2c2ccc(C)cc2)cc1Cn1cc([N+](=O)[O-])cn1 (stereo not given) | 20% (inactive) | 2
15 | COc1ccc(C2Nc3ccccc3C(=O)N2c2ccc(F)cc2)cc1CSc1ccccn1 (stereo not given) | 6% (inactive) | 30
16 | CCc1ccc2[nH]c(=O)c(CN(Cc3ccc4c(c3)OCO4)C(=O)c3ccco3)cc2c1 | 13% (inactive) | 6
17 | Brc1cc2c(cc1C1Nc3ccccc3C3C=CCC31)OCO2 (stereo not given) | 20% (inactive) | 25
18 | Cc1cccc(N2CSC3=C(C#N)C(c4ccc(C)o4)CC(=O)N3C2)c1 (stereo not given) | 35% (inactive) | 21
19 | COc1ccc(CNC(=O)c2cc(-c3cccs3)on2)cc1 | 39% (inactive) | 23
20 | COC(=O)c1c(-c2ccncc2)csc1NC(=O)c1ccoc1C | 52% (inactive) | 1
21 | Oc1ccc(/C=C/c2nc(-c3ccccc3O)n(-c3ccccc3)n2)cc1 | 44% (inactive) | 31
22 | COc1ccc(-c2nn(-c3ccccc3)cc2/C=C2/SC(=S)N(Cc3ccco3)C2=O)c(C)c1 | 57% (inactive) | 23

Row | SMILES | inhibition (at 10 µM) | inhibition [1] [%]
23 | Cc1cc(C(=O)Nc2sc3c(c2C#N)CCC3)no1 | 46% (inactive) | 23
24 | Cc1oc2c(C)c(O)ccc2c(=O)c1N1C(=O)c2ccccc2C1=O | 16% (inactive) | 18
25 | O=Cc1ccc2oc3nc4n(c(=O)c3c(=O)c2c1)CCCS4 | 15% (inactive) | 2
26 | COc1ccc(OC)c(/C=N/c2oc(-c3ccco3)c(-c3ccco3)c2C#N)c1 | 31% (inactive) | 31
27 | Cc1ccc(S(=O)(=O)N2CCCCC2)cc1C(=O)Nc1ncn[nH]1 | 13% (inactive) | 23
28 | CCOC(=O)C1CCCN(C(=O)c2ccc(CS(=O)(=O)c3ccc(C)cc3)o2)C1 (stereo not given) | 55% (inactive) | 21
29 | CN(c1ccccc1C(=O)O)S(=O)(=O)c1ccc2c3c(cccc13)C(=O)N2 | 0% (inactive) | 6
30 | CCCC1=NN2C(=N)/C(=C\c3ccc(SCc4ccco4)o3)C(=O)N=C2S1 | 13% (inactive) | 17
31 | NC(=O)c1c(NC(=O)c2cccs2)sc2c1CCCCCC2 | 54% (inactive) | 42
32 | FC(F)(F)c1ccc2c(c1)C1C=CCC1C(c1ccncc1)N2 (stereo not given) | 0% (inactive) | 51
33 | O=C(c1cccc(F)c1)N1CCN(C(=O)c2cc3ncc(Br)cn3n2)CC1 | 26% (inactive) | 38
34 | C=CCn1c(=O)c(C#N)cc2c(=O)n3ccccc3nc21 | 39% (inactive) | 22
35 | COc1cc(OC)cc(C(=O)NC2CCN(C(=O)N3c4ccccc4Sc4ccccc43)CC2)c1 | 21% (inactive) | 16
36 | CSCCC(NC(=O)c1ccco1)C(=O)OCC(=O)Nc1sccc1C#N (stereo not given) | 6% (inactive) | 28
37 | O=C(O)C1Nc2c(O)cccc2C2C=CCC12 (stereo not given) | 0% (inactive) | 4
38 | O=C(c1cc2c(s1)CCC2)N1CCN(c2ccccc2)CC1 | 52% (inactive) | 7
39 | O=C(CSc1nnc(-c2ccc(O)cc2)n1Cc1ccccc1)NNC(=O)c1ccc(Br)cc1 | 31% (inactive) | 30
40 | CCSc1nc2c(cnn2-c2ccc(C)cc2)c(=O)[nH]1 | 31% (inactive) | 29
41 | CC(C)CN(C(=O)COC(=O)c1cc2c(s1)CCC2)C1CCS(=O)(=O)C1 (stereo not given) | 25% (inactive) | 28
42 | O=c1cc(-c2ccc(O)c(O)c2)oc2c(C3O[C@H](CO)[C@@H](O)[C@H](O)[C@H]3O)c(O)cc(O)c12 (stereo not given in full) | 40% (inactive) | 17
43 | O=C1NC(c2ccc(Br)cc2)Nc2sc3c(c21)CCC3 (stereo not given) | 54% (inactive) | 50
44 | CCc1oc2ccccc2c1C(=O)c1cc(Br)c(O)c(Br)c1 | 45% (inactive) | 9

Row | SMILES | inhibition (at 10 µM) | inhibition [1] [%]
45 | O=S(=O)(/N=C(/Sc1ccccc1)c1ccccc1)c1ccccc1 | 32% (inactive) | 20
46 | O=c1nc2s/c(=C\c3ccco3)c(=O)n2nc1Cc1ccc(F)cc1 | 16% (inactive) | 35
47 | N#CC1=C(N)OC2=C(CCC/C2=C/c2ccoc2)C1c1ccoc1 (stereo not given) | 20% (inactive) | 34
48 | O=C(CSc1nc(C2CCCCC2)n(-c2ccccc2)n1)NCC(F)(F)F | 0% (inactive) | 21
49 | CC1CCCN(c2nc3c(c(=O)[nH]c(=O)n3C)n2Cc2ccccc2Cl)C1 (stereo not given) | 38% (inactive) | 32
50 | CC(=O)c1sc2nc(SCC(=O)N3CCCCC3)[nH]c(=O)c2c1C | 27% (inactive) | 12
51 | CCOC(=O)c1ccc(NC(=O)CSc2nc(C)cc(=O)[nH]2)cc1 | 30% (inactive) | 2
52 | CN(C)c1ccc(N=Cc2ccco2)cc1 | 47% (inactive) | 14
53 | COc1ccc(NC(=O)CN(c2ccccc2)S(=O)(=O)N(C)C)cc1OC | 40% (inactive) | 15
54 | Nc1ccc2nc(-c3ccc(Cl)cc3)[nH]c2c1 | 42% (inactive) | 16
55 | CCOC(=O)C1=C(C)NC(=O)NC1c1ccco1 (stereo not given) | 11% (inactive) | 15
56 | Nc1ccc2nc3n(c(=O)c2c1)CCC3 | 49% (inactive) | 9
57 | Cc1sc2ncnc(SCC(=O)NC(=O)NCc3ccco3)c2c1C | 47% (inactive) | 14
58 | CCOC(=O)c1sc(NC(=O)c2ccc3ncsc3c2)nc1C | 21% (inactive) | 24
59 | COCCOC(=O)c1[nH]c2c(c1C)C(=O)CC(c1ccco1)C2 (stereo not given) | 35% (inactive) | 26
60 | Cc1ccc(/C=c2\sc3nc(-c4ccco4)nn3c2=O)o1 | 61% (inactive) | 27
61 | Oc1ccc(-c2nccc(-c3cccs3)n2)cc1 | 28% (inactive) | 14
62 | CCOC(=O)Cn1cnc2sc3c(c2c1=O)CCC3 | 37% (inactive) | 28
63 | O=C(Oc1ccc(-c2cnc3ccccc3n2)cc1)c1ccc(Br)o1 | 72% (active) | 29
64 | CC(C)c1ccc2c(c1)[C@H]1OCC[C@H]1[C@@H](c1cccs1)N2 | 0% (inactive) | 36
65 | O=C(CSc1nnc(-c2ccc(OC(F)F)cc2)o1)NC(=O)NCc1ccco1 | 39% (inactive) | 44
66 | Cc1ccc(-c2nn(-c3ccccc3)cc2/C=N/NC(=O)c2ccc(Br)o2)cc1 | 38% (inactive) | 58

Row | SMILES | inhibition (at 10 µM) | inhibition [1] [%]
67 | Cc1noc(C)c1COc1ccc(C(=O)OCC(=O)N2c3ccccc3NC(=O)C2(C)C)cc1 | 42% (inactive) | 30
68 | CC(=O)N1c2ccc(Cl)cc2C2C=CCC2C1c1cccc2ccccc12 (stereo not given) | 51% (inactive) | 6
69 | COc1ccc2c(c1)c(=O)oc1cc(OCC(=O)NC3CCCCC3)ccc12 | 31% (inactive) | 22
70 | CCN(c1ccccc1)S(=O)(=O)c1ccc2[nH]cc(C(=O)NCCOC)c(=O)c2c1 | 35% (inactive) | 30
71 | c1coc(-c2nn3c(-c4ccco4)nnc3s2)c1 | 37% (inactive) | 28
72 | CCc1nc(N)nc(N)c1-c1ccc(Cl)cc1 | 38% (inactive) | 25
73 | O=C(O)C1OC(Oc2c(-c3ccc(O)c(O)c3)oc3cc(O)cc(O)c3c2=O)C(O)C(O)C1O (stereo not given) | 55% (inactive) | 2
74 | CC(C)C1Nc2ccc(S(N)(=O)=O)cc2C2C=CCC21 (stereo not given) | 57% (inactive) | 20
75 | Cc1ccnc(NS(=O)(=O)c2ccc(NC(=O)c3cc(-c4ccc(Br)cc4)nc4ccccc34)cc2)n1 | 0% (inactive) | 51
76 | Cc1ccc(NC(=O)CSc2nnnn2-c2ccc3c(c2)OCO3)cc1C | 32% (inactive) | 34
77 | CN(C)CC(=O)N1c2ccccc2CCc2ccc(NC(=O)c3ccc(N)cc3)cc21 | 39% (inactive) | 62
78 | O=S(=O)(Nc1ncnc2sc3c(c12)CCC3)c1ccc2ccccc2c1 | 12% (inactive) | 31
79 | O=S(=O)(NCc1csc(-c2cccnc2)n1)c1cccs1 | 34% (inactive) | 21
80 | COC(=O)C1=C(O)/C(=C\c2ccc(CNC(=O)C(=O)Nc3ccc(C)c(C)c3)o2)N=C1C | 42% (inactive) | 20
81 | COc1cc(-c2nc3ccccn3c2/N=C/c2ccccc2)ccc1O | 54% (inactive) | 9
82 | C/C(N)=C(/C#N)C(=O)CSc1nnc(Nc2cccc(C)c2C)s1 | 39% (inactive) | 7
83 | Nc1ccc(-c2nc3ccc(C(=O)O)cc3s2)cc1 | 65% (inactive) | 10
84 | CCCCn1c(NC(=O)CC)c(C#N)c2nc3ccccc3nc21 | 47% (inactive) | 17
85 | NC(=O)c1oc2ccccc2c1NC(=O)c1nc2ccccc2s1 | 39% (inactive) | 10
